Compound activity (PubChem BioAssay)
Hits are enriched below; roughly 3.6% of the tested compounds scored in any of these assays.
LGR2 antag – blocks bursicon-induced cAMP signaling via Drosophila LGR2 | HEK293 LGR2, CRE-luciferase, bursicon-stimulated, 4 h | inhibition, % at 9.99 µM | AID 720647 | 380,000 tested, 0.35% active;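 active means drop in luminescence signal, shown as inhibition above about 50% in the replicate tests, limit read from the data, passing the limit was not always enough; inconclusive means probably only some replicates passing the limit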;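 further: agonist challenge used bursicon conditioned medium at about half maximal strength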
TROY NFkB inh – inhibitors of TROY-dependent NF-kB signaling | Q293 LMP1-TROYcd NF-kB luciferase reporter, 4 h | inhibition, % at 10 µM | 360,000 tested, 0.98% active;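 active means compounds whose plate-normalised and pattern-corrected inhibition of the luciferase reporter signal at the single screening dose is 50% or more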
TWEAK Fn14 block – inhibitors of TWEAK-Fn14 interaction signaling | TWEAK-stimulated Fn14 reporter cells, luciferase luminescence, 8 h | inhibition, % at 10 µM | 360,000 tested, 2% active | AID 1159606; in the data active means inhibition above about 50%
LMP1 NFkB inh – reduces LMP1-driven NF-kappaB luciferase signal | 350,000 tested, 0.69% active | LMP1-induced NF-kappaB luciferase reporter cells, luminescence | inhibition, % at 12.5 µM; in the data active means inhibition above about 41%; inconclusive means no clear call, values can overlap the other calls;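 further: 0% = neutral control wells and 100% = reference inhibitor control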
HSF1 inh – HSF1 inhibition; NIH3T3-HGL HSE-luciferase, MG132-induced, luminescence 8 h; hits give low values; activity change, negative = inhibition, % at 7.5 µM (by protocol); 300,000 tested, 0.77% active;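 active means more than half of replicate wells show activity change below -50%, luminescence cut by over half; inconclusive means some wells, but at most half, below -50%; inactive means no replicate well below -50%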;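 further: luciferase reports HSF-1 transcriptional activity via heat shock element; 0% = median of DMSO wells and -100% = zero luminescence signal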
HSF1 activator – increases HSF-1 driven luciferase reporter signal | activation, % at 9 µM | 300,000 tested, 1.7% active | NIH3T3-HGL HSF-1 luciferase reporter, MG132, 8 h; 100% = twice DMSO control signal | AID 504408;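 active means mean replicate activation of at least 50% with a set share of replicates each reaching 50%; inconclusive means only one of those two conditions met; inactive means mean below 50% and too few replicates reaching it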;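 further: 0% = median of the neutral control wells and 100% = twice that signal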
* hit, by the source's call; u = inconclusive; x = not tested or not shown.

SMILES	LGR2 antag	TROY NFkB inh	TWEAK Fn14 block	LMP1 NFkB inh	HSF1 inh	HSF1 activator
COc1cccc(-c2ccc([C@@H]3[C@H](CO)N4CCCCN(C(=O)Cc5ccncc5)C[C@@H]34)cc2)c1	11.7	x	x	x	x	x
Cc1ccccc1-[n+]1c(-c2ccccc2)cc(-c2ccccc2)cc1-c1ccccc1	31.1	63.3*	88.6*	u	-5.2	-12.6
Cc1ccc(C(=O)C2CN(C)CC2C(=O)c2ccc(C)cc2)cc1 (stereo unspecified)	x	41.9	-2.6	-8.7	2.0	-6.0
COC(=O)[C@H]1[C@H](CO)[C@H]2Cn3c(ccc(C4=CCCC4)c3=O)[C@@H]1N2CC1CCCC1	0.8	x	x	x	x	x
CCCCCN1C(=O)c2cc(OC)ccc2[C@@]2(C(=O)OCC)Cc3cc(OC)ccc3[C@@H]12	39.6	36.4	62.2*	x	x	x
CC(C)OCCCNC(=O)c1c(N)n(Cc2cccs2)c2nc3ccccc3nc12	x	33.6	30.0	-25.9	1.1	10.8
N#Cc1cn(C2OC(CO)C(O)C2O)c2ncnc(N)c12 (stereo unspecified)	94.5*	51.7*	71.6*	-181.3	x	x
CC(C)(O)C(=O)Nc1ccc([N+](=O)[O-])c(C(F)(F)F)c1	8.3	-4.0	-6.5	3.4	x	x
O=C(O)[C@@H]1[C@@H](CO)[C@@H]2Cn3c(ccc(C4=CCCC4)c3=O)[C@H]1N2C(=O)Cc1ccccn1	-15.8	x	x	x	x	x
CCC1CN2CCc3cc(OC)c(OC)cc3C2CC1CC1NCCc2c1[nH]c1ccc(O)cc21 (stereo unspecified)	100.1*	84.8*	99.1*	83.3*	x	x
C=CCn1c(O)c(C(CC)=NCC2CCCO2)c(=O)[nH]c1=O (stereo unspecified)	x	-26.9	-16.2	-4.0	29.8	64.9*
COc1ccccc1CN1[C@H](CO)[C@@H](c2ccccc2)C12CN(C(=O)Cc1ccccc1)C2	-12.8	x	x	x	x	x
CC1CC(C)(O)CC(C(O)CC2CC(=O)NC(=O)C2)C1=O (stereo unspecified)	101.9*	79.8*	98.1*	90.0*	x	x
COC(=O)[C@@H]1[C@@H](CO)[C@@H]2Cn3c(ccc(-c4ccccc4F)c3=O)[C@H]1N2C(=O)C1CCC1	-9.1	x	x	x	x	x
Cc1cc([N+](=O)[O-])c2ccccc2[n+]1[O-]	x	-31.4	4.3	89.7*	-78.0*	-78.1
C[C@H]1CN([C@@H](C)CO)C(=O)CCCn2cc(nn2)CO[C@H]1CN(C)C(=O)Oc1cccc2ccccc12	1.7	x	x	x	x	x
CCN1/C(=C/C=C/C2=[N+](CC)c3ccccc3C2(C)C)C(C)(C)c2ccccc21	54.5*	66.2*	81.6*	38.8	x	x
COC(=O)[C@H]1[C@H](CO)[C@H]2Cn3c(ccc(-c4ccccc4)c3=O)[C@@H]1N2S(=O)(=O)c1ccccc1C	-12.5	x	x	x	x	x
O=C1NC(=O)N(c2ccccc2)C(=O)/C1=C/C=C/c1ccco1	-9.0	12.9	14.4	-4.4	8.3	8.7
CC1(C(=O)O)CC12c1ccccc1-c1ccccc12 (stereo unspecified)	8.2	6.9	1.4	74.1*	2.4	2.4
COC(=O)c1ccc(NC(=O)CSc2nc3ccc(N4C(=O)C5C6C=CC(C6)C5C4=O)cc3s2)cc1 (stereo unspecified)	104.0*	57.5*	91.4*	14.3	2.2	-22.5
CCN(CC)c1ccc(N=Cc2c(O)n(CCc3ccc(OC)c(OC)c3)c(=O)[nH]c2=O)cc1	51.0*	37.5	51.8*	29.3	3.2	-10.2
COC(=O)C1=C(c2ccc(-c3ccccc3)c(F)c2)C[C@@H]2CC[C@H]1N2C(=O)N1CCC(C)CC1	x	13.4	24.9	45.0*	x	x
CNC(=O)Oc1cccc(-c2cn3cc(Cl)ccc3n2)c1	81.9*	30.5	34.6	8.5	29.1	25.2
CC(=O)N(C)C1=Nc2ccc(Cl)cc2C(c2ccccc2)=[N+]([O-])C1	7.1	-26.4	17.9	70.2*	x	x
SMILES	LGR2 antag	TROY NFkB inh	TWEAK Fn14 block	LMP1 NFkB inh	HSF1 inh	HSF1 activator
CCCC[C@@H](C)C[C@@H](C)C(=O)N(C)[C@@H](CC(C)C)C(=O)N[C@H](C(=O)N(C)[C@H](C(=O)N1C[C@@H](O)C[C@H]1C(=O)N1C(=O)C=C[C@@H]1C)C(C)C)C(C)OC(C)=O (stereo partly specified)	x	-22.3	51.5*	3.9	x	x
Oc1ccccc1-[n+]1c(-c2ccccc2)cc(-c2ccccc2)cc1-c1ccccc1	2.4	-0.8	-4.2	3.8	1.2	-9.4
O=C(O)[C@H]1[C@H](CO)[C@H]2Cn3c(ccc(-c4ccccc4)c3=O)[C@@H]1N2CC1CCCCC1	-5.7	x	x	x	x	x
COC(=O)C1CN(C#N)N(c2ccc(Cl)cc2)C12c1ccccc1-c1ccccc12 (stereo unspecified)	99.6*	90.0*	91.8*	37.3	-95.2*	-95.1
Cc1cccc(S(=O)(=O)N2[C@@H]3c4ccc(-c5ccc(F)cc5)c(=O)n4C[C@H]2[C@H](CO)[C@H]3C(=O)O)c1	-2.6	x	x	x	x	x
CCOC(=O)[C@]12Cc3cc(Cl)ccc3[C@H]1N(C1CCCCC1)C(=O)c1cc(OC)ccc12	100.9*	63.1*	101.9*	x	x	x
CCCCn1c(=O)c(C(=O)Nc2ccccc2S(N)(=O)=O)c(O)c2ccccc21	x	8.0	14.8	3.5	-4.6	10.6
CC(C)c1oc(=O)cc2c1[C@@H](O)[C@H]1OC(=O)[C@@]3(C)CC[C@@H](O)[C@@]2(C)C13 (stereo partly specified)	67.0*	8.5	49.8	0.3	6.4	-0.5
O=C(CCCc1ccc(N(CCCl)CCCl)cc1)NCc1ccccc1	-1.8	12.5	2.5	42.1*	x	x
COCc1cc(OC(=O)N(C)C)nc2c1c(C)nn2C	10.3	56.8*	-10.2	2.8	2.9	3.2
COC(=O)[C@@H]1[C@@H](CO)[C@@H]2Cn3c(ccc(-c4cccc(F)c4)c3=O)[C@H]1N2Cc1ccncc1	-11.3	x	x	x	x	x
C[C@]12CC[C@H](OS(=O)(=O)O)CC1=CC[C@@H]1[C@@H]2CC[C@]2(C)C(=O)CC[C@@H]12	-15.2	-3.3	1.3	7.9	-5.1	6.7
N#Cc1ccc(-c2ccc([C@@H]3[C@H]4CN(C(=O)Cc5ccccc5)CCCCN4[C@H]3CO)cc2)cc1	-7.3	x	x	x	x	x
CCCCC1C(=O)NC(=S)N(C)C1=O (stereo unspecified)	-7.1	-10.2	-7.0	-0.4	x	x
COc1ccc(-c2ccc([C@H]3[C@@H](CO)N4CCCCN(C(=O)Cc5ccccc5)C[C@@H]34)cc2)cc1	6.9	x	x	x	x	x
CCN1C[C@]2(C)CC[C@H](O)[C@]34C1[C@H](C[C@H]23)[C@@]1(O)C[C@H](OC)[C@H]2C[C@@H]4[C@@H]1C2O (stereo partly specified)	-5.9	4.8	-54.2	89.8*	x	x
COc1ccc(-c2ccc([C@H]3[C@H]4CN(C(=O)Cc5ccncc5)CCCCN4[C@H]3CO)cc2)cc1	1.9	x	x	x	x	x
COC(=O)[C@H]1[C@H](CO)[C@H]2Cn3c(ccc(-c4ccccc4F)c3=O)[C@@H]1N2Cc1ccccc1	3.4	x	x	x	x	x
COc1ccc2c(c1OC)CN1CCc3cc4c(cc3[C@H]1C2)OCO4	x	-4.2	-32.0	-6.1	x	x
COc1ccc(-c2ccc([C@@H]3[C@@H](CO)N4CCCCN(C(=O)Cc5ccncc5)C[C@H]34)cc2)cc1	-4.9	x	x	x	x	x
N#Cc1cccc(-c2ccc([C@@H]3[C@@H](CO)N4CCCCN(C(=O)Cc5ccccc5)C[C@@H]34)cc2)c1	-3.6	x	x	x	x	x
COc1cccc(CN2CC3(C2)[C@H](c2ccccc2)[C@H](CO)N3C(=O)Cc2ccccc2)c1	-13.8	x	x	x	x	x
